Shiga toxin inh – blocks Shiga toxin action in Vero cells; Vero cells, Shiga toxin protein synthesis inhibition reporter; inhibition, % at 38.7 µM; 290,000 compounds, 9.2% hits; in the data active = inhibition mostly above about 28%, no sharp cut-off; inactive = mostly below about 43%; also: 0% is about no effect
Pf growth 96h – inhibits malaria parasite growth, 96 h; AID 504834; 320,000 compounds, 6.9% hits; P. falciparum luciferase reporter growth, 96 h; Potency, µM (doses to about 28.7 µM), for the others: at the highest dose activity change, negative = inhibition, hits mostly inhibitors; also: potency is read from the fitted curve at half-maximal effect; % is scaled to controls: 0 for no effect and ±100 for the full control effect
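P. falciparum expressing integrated firefly luciferase, in erythrocytes at 2% hematocrit, 0.05% parasitemia, incubated with compounds 96 h at 37 C, 5% CO2. Growth inhibition read as loss of luminescence; two-generation exposure targets delayed-death apicoplast inhibitors.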
Pf growth 48h – inhibits P. falciparum growth in the first generation, 48 h; P. falciparum luciferase growth in erythrocytes, 48 h; Potency, µM (series often up to 28.7 µM), inactives show at the top dose activity change, negative = inhibition, most hits filed as inhibitors; 310,000 compounds, 5.9% hits; also: potency is read from the fitted curve at half-maximal effect; % is scaled to controls: 0 for no effect and ±100 for the full control effect
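Read-out is firefly luciferase luminescence from an integrated reporter in P. falciparum, so falling signal marks reduced parasite growth. Infected erythrocytes were at 2% hematocrit and 0.1% parasitemia (final) in Albumax-supplemented RPMI 1640.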
HCV inhibitor – HCV inhibition. Huh7.5.1 HCVcc-Cre infection, luciferase reporter, 44 h. Potency, µM (series often up to 41.8 µM), without a hit: top-dose activity change, negative = inhibition, actives largely listed as inhibitors. 340,000 compounds, 3.4% hits; also: potency is read from the fitted curve at half-maximal effect; % is scaled to controls: 0 for no effect and ±100 for the full control effect
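Seed cells (1,000/well) for 4 h; treat with compound and infect with HCVcc-Cre, moi about 0.5. Incubate 44 h, then detect luciferase activity.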
CHX counter – affects cycloheximide protein synthesis inhibition readout, counter-screen | 300,000 compounds, 12% hits | max response, % | cell reporter, cycloheximide protein synthesis inhibition counterscreen | AID 2314; in the data active = max response mostly above about 13%, no sharp cut-off; inactive = mostly below about 14%; also: read at 38.3 µM for the half of the compounds with a filed dose; 0% is about no effect
HCMV inh – inhibitors of human cytomegalovirus; HFF cells, HCMV-luciferase reporter, 72 h; stronger effect = lower value; activity change, negative = inhibition, % at 57.5 µM; 410,000 compounds, 4.5% hits; in the data active = activity change below about -60%; inconclusive = no clear call, values can overlap the other calls; inactive = above about -39%; also: % is scaled to controls: 0 for no effect and ±100 for the full control effect
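Steps: HFFs plated, 16 h 37C; compounds added; HCMV-luciferase added to MOI 1 PFU/cell; 72 h 37C; OneGlo reagent, 5 min room temperature; luminescence read, normalized to controls.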
* = called active by the depositor; ? = inconclusive; . = not tested or not shown. Rows were chosen to be rich in hits. Some 21% of all compounds tested hit in one or more screens of this group. Unless noted, calls follow the shape of the dose curve; as a rule, active = well fitted inhibition curve with a large enough effect; inconclusive = small, poorly fitted or top-dose-only effect, or another doubt; inactive = no such curve, though single readings can be large or run the other way.

SMILES | Shiga toxin inh | Pf growth 96h | Pf growth 48h | HCV inhibitor | CHX counter | HCMV inh
O=C(CSc1n[nH]c(-c2ccccn2)n1)Nc1ccccc1 | -10 | ? | 1% | ? | -4 | -79*
O=C(NC(Cc1ccccc1)C(=O)N1CCN(c2ccccc2O)CC1)c1ccccc1 (stereo not drawn) | . | 6.6µM* | 8.3µM* | ? | . | -11
NC(=O)C1CCN(c2nc(-c3cc4ccccc4o3)cs2)CC1 | . | 2% | ? | . | . | ?
CCN(CC)S(=O)(=O)c1csc(C(=O)NCc2ccccc2)c1 | -3 | 28% | -10% | ? | 1 | -71*
Cc1nnc(NC(=O)CSc2ncnc3c2cnn3-c2ccccc2C)s1 | 2 | 59% | 4% | 0% | 2 | -6
Cc1ccccc1Cn1c(SCc2ccc(C(=O)NCc3cccs3)cc2)nc2ccncc21 | . | . | . | . | . | -32
O=C(Nc1ccc(O)cc1)c1ccc(C(=O)c2ccccc2)o1 | 55* | . | ? | ? | 23 | 49
CCOC(=O)c1csc(N/N=C2\CCc3ccccc32)n1 | 38* | 13µM* | . | ? | 31* | 23
COCCCNc1c2c(nc3nnnn13)CCCC2 | 5 | ? | 18% | -7% | -1 | 45
Cc1ccc(-n2cnc3c(=O)[nH]cnc32)cc1 | . | . | . | ? | . | 18
COc1ccc(C(=O)Nc2cccc(-c3cnc4ccccc4n3)c2)cc1 | 21 | ? | ? | -18% | 4 | 23
Cc1cc(C)c2c(N)c(C(=O)NN)sc2n1 | 78* | ? | ? | ? | 45* | 7
CCOc1ccc2oc(C(=O)NC3CC(C)(C)NC(C)(C)C3)c(C)c2c1 | 6 | 0% | 0% | 13µM* | -1 | -4
O=c1c2oc3ccccc3c2n(Cc2cccc(F)c2)c(=O)n1Cc1ccco1 | . | . | . | . | . | -4
CC(=O)Nc1sc(N/N=C/c2ccccc2F)nc1-c1ccc(C)cc1 | 92* | ? | 8.3µM* | 13µM* | 42* | -1
CC1=C(C(=O)OC2CCCC2)C(c2coc3ccccc3c2=O)C2=C(CC(C)(C)CC2=O)N1 (stereo not drawn) | -10 | ? | 4.1µM* | -10% | -2 | -36
CCOC(=O)c1cccc(N2C(=O)C3C(C2=O)C2C=CC3C23CC3)c1 (stereo not drawn) | -19 | . | -13% | 5% | 7 | -6
O=C(Nc1nnc(SCc2ccc(F)cc2)s1)C1CC(=O)N(Cc2ccccc2)C1 (stereo not drawn) | -12 | 7.4µM* | -14% | 2% | -3 | 35
Cc1nc(S(=O)(=O)Cc2ccccc2)nc2c1CCC2 | 20 | 0% | 1% | 4% | 10 | 0
O=C(Nc1ccc2c(c1)OCO2)C1(S(=O)(=O)c2ccc(Cl)cc2)CC1 | 36 | 1.9µM* | -1% | . | 18 | 60
Nc1ccc2oc(-c3ccccc3Br)nc2c1 | . | . | . | . | . | 80
c1cc(OCCCN2CCCCC2)ccc1CN1CCCCC1 | -1 | -15% | . | ? | -3 | 0
COc1ccc(CNC(=O)CN(c2ccccc2)S(=O)(=O)N(C)C)cc1 | 19 | ? | 33% | 4% | 5 | -27
COC(=O)/C(=C\c1ccc([N+](=O)[O-])cc1)NC(=O)c1ccccc1 | . | . | . | -14% | . | -15
Cc1ccc(C(=O)NC(=S)Nc2ccc(S(=O)(=O)N3CCN(C)CC3)cc2)cc1 | 18 | ? | ? | ? | 26* | 6
SMILES | Shiga toxin inh | Pf growth 96h | Pf growth 48h | HCV inhibitor | CHX counter | HCMV inh
COCCN(C(=O)CNC(=O)c1cccs1)C(C(=O)NC1CCCCC1)c1ccco1 (stereo not drawn) | 28 | . | 3% | -5% | -2 | 33
COc1ccccc1NS(=O)(=O)c1cc(NC(=O)C2CCC2)ccc1N1CCCCC1 | 20 | ? | ? | -15% | 3 | -30
CCc1ccc(-n2c(C)nnc2SCc2nc(-c3ccc(OC)cc3)no2)cc1 | . | . | . | . | . | -14
CCOc1ccc(NC(=O)Cn2cc(C(=O)c3ccc(CC)cc3)c(=O)c3cc4c(cc32)OCO4)cc1 | . | . | . | . | . | -9
COc1ccc(NC(=O)C/C(C)=N/NC(=O)c2cnccn2)cc1 | 99* | 35% | 11% | 10% | 28* | -13
CC(=O)c1c(C)n(-c2ccccc2)c2ccc(OCC(N)=O)cc12 | -8 | 32% | -27% | ? | -7 | ?
COc1cc(-c2oc3ccc(C)cc3c(=O)c2O)cc(OC)c1OC | . | . | . | . | . | -17
CC(=O)NCCCOc1ccc([N+](=O)[O-])cc1Cl | 48 | 98% | 94% | 0% | 16* | 10
Cc1nn(-c2ccccc2)c(Cl)c1C(=O)N(C)c1nc(-c2ccc(F)cc2)cs1 | -6 | 7.4µM* | 22% | -20% | 1 | .
Cc1onc(-c2ccccc2)c1C(=O)NNC(=S)NC(=O)/C=C/c1cccs1 | -8 | ? | 23% | ? | -7 | 2
Cc1csc(NC(=O)c2ccc3nc[nH]c3c2)n1 | 49 | 396% | 169% | -10% | 52* | 140
O=C(CSc1ccccc1)NCc1ccc(F)cc1 | 80* | 5% | 85% | 8% | 40* | -9
CN1CCN(C(=O)CCCOc2ccc(Cl)cc2Cl)CC1 | -7 | ? | 15% | ? | 10 | 0
CN(C)c1ccc(N=Nc2ccccc2C(=O)OCC(=O)N2CCCC2)cc1 | 11 | 13µM* | ? | ? | 2 | -12
CC(NC(=O)c1ccc(Nc2nc3ccccc3n3nnnc23)cc1)c1ccccc1 (stereo not drawn) | . | . | . | . | . | -18
CN(Cc1ccccc1)C(=O)C1CCN(S(=O)(=O)c2ccc3nc4c(c(C(=O)O)c3c2)CCCC4)CC1 | -1 | ? | ? | 10% | -6 | 8
CCn1c(CCCCc2n[nH]c(=S)n2CC)n[nH]c1=S | 8 | 18% | 4% | 7% | 6 | 17
Cc1ccc(C(=O)CNc2ccccc2C)cc1 | 118* | -6% | 57% | 0% | 42* | -32
Cc1ccc(NC(=O)CCNC(=O)c2ccco2)cc1 | 8 | -23% | 10% | 9% | 11 | -12
CCOC(=O)C1(CCOc2ccccc2)CCN(Cc2cccc(OC)c2O)CC1 | 0 | -22% | 0.59µM* | ? | -1 | -18
Fc1ccc(CNC(=S)NCc2ccccc2)cc1 | 7 | ? | ? | 19% | -2 | -19
COc1cc(/C=C/C(=O)N2CCC=CC2=O)cc(OC)c1OC | . | ? | 9.3µM* | 32µM* | . | -97*
COc1cc2c(cc1OC)CN(Cc1ccc(C)s1)CC2 | -11 | 4% | . | 11% | -3 | -95*
O=C(NCc1ccccc1)C1CCCN(S(=O)(=O)c2ccc(F)cc2)C1 (stereo not drawn) | -8 | 12µM* | -4% | 1% | -3 | 4

Screening results from PubChem.
